PubChem BioAssay AID651898 (Broad Institute, 2012)
The list shows a part of the results. Calls of active or inactive are those of the source. How the calls were made is not given here.

Test: cytotoxicity in HepG2 cells, dose response, cytotoxicity control, cell-based, plate reader, cherry-pick, two tests (AID 651898)
Settings: max activity: at 12 µM, test 1 unless noted; series mostly up to 26 µM; activity change, negative = cytotoxicity: at the top concentration
For `Cc1nc2nc(SCC(=O)NCc3ccco3)nn2c(C)c1Cc1ccccc1`, the max activity was 6.48% [at 0.195 µM, test 1] (inactive). For `Cc1nc(=O)c(-c2ccccc2)c(C)n1-c1ccc(Br)cc1`, the max activity was 19% (inactive). For `O=c1[nH]c(N2CCN(Cc3ccc4c(c3)OCO4)CC2)nc2c1CCCC2`, the max activity was -9.65% [at 0.38 µM, test 1] (inactive). In the case of `Cc1c2cnn(CC(=O)NCc3ccccn3)c(=O)c2c(C)n1Cc1ccc(Cl)cc1`, the max activity is reported as 24.2% [at 26 µM, test 1] (inactive). In the case of `C=C(C)CSc1nc(N)c2c3c(sc2n1)CCC3`, the max activity is reported as -7.76% [at 1.6 µM, test 1] (inactive). In the case of `CCCOc1ccc2c3c(c(=O)oc2c1OCCC)CCC3`, the max activity is reported as 27.7% [at 26 µM, test 1] (inactive). For `CC(=O)O[C@]1(C(C)=O)CC[C@H]2[C@@H]3C=C(C)C4=CC(=O)CC[C@]4(C)[C@H]3CC[C@@]21C`, the max activity was 5.11% [at 1.6 µM, test 1] (inactive). For `CC(=O)CSc1nnc(CSc2ncccn2)n1C1CCCCC1`, the max activity was 18.7% [at 1.6 µM, test 1] (inactive). With `Cc1c(OC(C)C(=O)NCC2CCC(C(=O)O)CC2)ccc2c1oc(=O)c1ccccc12` (stereo not given) the max activity was 38.2% (inactive). In the case of `COc1cc(-c2n[nH]c(=S)n2Cc2ccccc2)cc(OC)c1OC`, the max activity is reported as -15.9% (inactive). With `O=C(c1ccncc1)N1CC[C@@H]2[C@H]1c1cc(Br)ccc1N[C@@H]2CO` the max activity was -16.4% [measured here: replicate test 2 max activity, at 0.8 µM, test 2] and the “activity change, negative = cytotoxicity” value was 2.06% (inactive). For `COCCNC(=O)C[C@H]1CC[C@@H]2[C@H](COc3ccc(NC(=O)Nc4cccc(F)c4)cc3C(=O)N2C)O1`, the “activity change, negative = cytotoxicity” value was 9.7% [at 23.5 µM] (inactive) and the max activity was 9.85% [measured here: replicate test 2 max activity, at 3 µM, test 2]. In the case of `Cc1ccc(Cc2c(C)nc3nc(SCC(=O)NCCN4CCOCC4)nn3c2C)cc1`, the max activity is reported as -6.95% [at 0.38 µM, test 1] (inactive). For `Cn1c(=O)c2c(nc(OCc3cccnc3)n2Cc2ccccc2)n(C)c1=O`, the max activity was -11.3% [at 26 µM, test 1] (inactive). In the case of `CCC(CO)Oc1cc(NC(=O)c2cccc(F)c2)c2ncn(C(C)C)c2c1` (stereo not given), the “activity change, negative = cytotoxicity” value is reported as -8.3% (inactive) and the max activity is reported as 10.6% [measured here: replicate test 2 max activity, at 0.195 µM, test 2]. In the case of `CC1(C)CC(=O)C=C(c2ccc3ncccc3c2)C1`, the max activity is reported as -17% (inactive). For `O=C(CSc1n[nH]c(-c2cccnc2)n1)Nc1ccnc2ccccc12`, the max activity was 8.04% (inactive). For `C=CCn1c(SCc2c(C(=O)OC)sc(N)c2C(=O)OC)nnc1-c1ccc(Cl)cc1`, the max activity was -11.6% [at 1.6 µM, test 1] (inactive). With `CN1c2ccc(-c3ccccc3)cc2[C@H]2[C@H](CCN2C(=O)Cc2ccccn2)[C@H]1CO` the “activity change, negative = cytotoxicity” value was 20.8% [at 23.5 µM] (inactive) and the max activity was 20.8% [measured here: replicate test 2 max activity, at 23.5 µM, test 2]. For `CS(=O)(=O)N1[C@H](C(=O)NCc2ccncc2)[C@@H](CO)[C@@H]2Cn3c(ccc(C4=CCCCC4)c3=O)[C@@H]21`, the max activity was -13.1% [measured here: replicate test 2 max activity, at 3 µM, test 2] and the “activity change, negative = cytotoxicity” value was -12.1% (inactive).
